MARV entry inh: inhibitors of Marburg virus binding or entry into cells. Potency, µM (titrated, usually from 49.2 µM), without a hit: at the highest dose activity change, negative = inhibition, most hits filed as inhibitors. Marburg virus pseudotype entry/binding inhibition, cell-based. 18,000 tested, 6.5% active
LASV entry inh: Lassa virus entry inhibition; Lassa virus pseudotyped entry inhibition, cell-based qHTS; Potency, µM (doses to about 49.2 µM), for inactives: top-dose activity change, negative = inhibition, most hits filed as inhibitors; 18,000 tested, 4.1% active; AID 720533
The depositor's hits bear a star; u = inconclusive; x = no result given; ! = a repeat was not active; [ ] = dose if it differs, or a comment. Compounds with a hit are over-represented: about 7.1% of the library has one in this group of screens. Calls come from the whole dose curve; tested in HEK293 cells. % is set by controls: 0 for no effect and ±100 for the full control effect; potency is the fitted concentration of half-maximal effect.

SMILES | MARV entry inh | LASV entry inh
COc1cc2c(cc1OC)C(C)NCC2 (configuration not stated) | 1% | -8%
CC1=C[C@@H](C)OC2(C1)C(=O)N(Cc1ccc(Br)cc1)c1cccc(Br)c12 (some centres not stated) | 4%[8.59 µM] | -2%[8.59 µM]
Cc1ccc(C#C[C@@H]2C=C[C@H](Oc3ccc4c(c3)OCO4)[C@@H](CO)O2)c(C)c1 | 11%[8.59 µM] | 2%[8.59 µM]
O=C(O)c1[nH]n(-c2ccc(S(=O)(=O)O)cc2)c(=O)c1N=Nc1ccc(S(=O)(=O)O)cc1 | u | 4µM*
CCC[CH2][Sn][CH2]C=C[C@@H]1C[C@@H](CCOCc2ccc(OC)cc2)OP(=O)(O)O1 | -3% | 32%
COc1ccc(CN2C[C@]3(CO)OC(CO)C[C@H]3[S+]2(=O)[O-])cc1 (some centres not stated) | 20% | 13%
COC1C[C@@H](O[C@@H]2C(C)C(=O)OC(C)C(C)[C@H](OC(C)=O)C(C)C(=O)[C@@]3(CO3)CC(C)C(OC3OC(C)CC(N(C)C)[C@H]3OC(C)=O)C2C)OC(C)[C@@H]1OC(C)=O (some centres not stated) | -1% | 4%
[H+].[H+].[Hg+2].[O-]B([O-])[O-].[c-]1ccccc1 | u | 1µM*
C=C1C(=O)OC2C=C(C)CCC=C(C)CCC12 (configuration not stated) | -19% | -15%
COC(=O)N(C=Cc1ccc(OC)cc1)CCc1ccc(OC)c(OC)c1 | 3%[8.59 µM] | 1%[8.59 µM]
COC(=O)C1=C(C#N)NC(C)=C(C(=O)OC(C)C)C1c1cccc([N+](=O)[O-])c1 (configuration not stated) | u | -25%
COC(=O)C1=C(C)NC(C)=C(C(=O)OCC(C)=O)C1c1ccccc1[N+](=O)[O-] (configuration not stated) | 13% | u
C[C@H](CO)NS(=O)(=O)c1cccc(Cl)c1F | 19% | 14%
COc1cc(C/C=C/c2ccccc2)c(OC)cc1O | 4% | -9%
CN1CCC(C(=O)Nc2n[nH]c3nnc(-c4ccccc4)cc23)CC1 | u | 16%
CCCCCCCCCC[N+](C)(C)CCCCCCCCCC | u | 25µM*
CC(=O)OC[C@H]1O[C@H](CCON=C(C)CCN2CCCCc3nc(C)c(C)cc32)C=C[C@H]1OC(C)=O | 16%[8.59 µM] | -4%[8.59 µM]
OCC1OC(n2cnc3c(=S)nc[nH]c32)C(O)C1O (configuration not stated) | 3.5µM* | u
CCN(CC)CCCCCCCCOC(=O)c1cc(OC)c(OC)c(OC)c1 | 13µM* | 25µM*
CC[C@@]1([C@@H]2O[C@@H]([C@H]3O[C@@](O)(CO)[C@H](C)C[C@@H]3C)C[C@@H]2C)CC[C@@H]([C@]2(C)CCC3(C[C@H](O)[C@@H](C)[C@@H]([C@@H](C)[C@@H](OC)[C@H](C)C(=O)O)O3)O2)O1 (some centres not stated) | 0.32µM* | 0.56µM*
O=c1oc2c(O)c(O)cc3c(=O)oc4c(O)c(O)cc1c4c23 | 1µM* | -2%
COc1cc(C(C)=O)ccc1OCCCN1CCC(c2noc3cc(F)ccc23)CC1 | 6.3µM* | -13%
COc1cc2c(cc1OC)-c1cc(=Nc3c(C)cc(C)cc3C)n(C)c(=O)n1CC2 | 13µM* | 11µM*
COc1ccc(OC)c(-c2ccccc2C=NNS(=O)(=O)c2ccc(C)cc2)c1 | u | -4%[8.59 µM]
COC(=O)C1=C(C)N(CCC(C)O)C(=O)N(C(C)=O)C1c1ccccc1 (configuration not stated) | 5%[8.59 µM] | -13%[8.59 µM]
SMILES | MARV entry inh | LASV entry inh
C[C@@H]1O[C@@H](O[C@H]2CC[C@]3(C=O)C4CC[C@]5(C)[C@@H](C6=CC(=O)OC6)CC[C@]5(O)[C@@H]4CC[C@]3(O)C2)[C@H](O)[C@H](O)[C@H]1O (some centres not stated) | 0.1µM* | 0.11µM*
C=CCN1c2ccccc2[C@]23CCC(=O)N(Cc4cc(OC)c(OC)c(OC)c4)C2=NC(C(=O)OC)=C(C(=O)OC)[C@H]13 | -7%[8.59 µM] | -15%[8.59 µM]
COc1cc(/C=C/C(=O)O)cc(OC)c1OC | 2% | 3%
CC[C@@H](C)[C@@H](CO[C@@H](Cc1ccccc1)C(=O)N[C@@H](CCS(C)(=O)=O)C(=O)OC(C)C)NC[C@@H](N)CS | 10µM* | -19%
C[C@@H]([C@H](O)c1ccc(O)cc1)N1CCC(Cc2ccccc2)CC1 | u | -8%
O=C(N/N=C/c1ccccc1O)c1ccncc1 | -24% | 10µM*
COc1cc2ncn(-c3cc(OCc4ccccc4S(C)(=O)=O)c(C#N)s3)c2cc1OC | u | -9%
COC(=O)C1=C(C)N(Cc2ccccc2)C(=S)NC1c1cccc(F)c1 (configuration not stated) | 48%[8.59 µM] | 1%[8.59 µM]

From PubChem BioAssay
